Most compounds without a hit are left out; they make up all but 3% or so of the library.
IkB sig inh: suppresses IkB signaling in ABC-DLBCL reporter cells; ABC-DLBCL IkBa-CBG/CBR dual luciferase ratio, 4 h; response scale: scaled: untreated 0%, proteasome inhibitor 100%; Potency, µM (titrated, usually from 57.1 µM); hit rate 0.04% among 110,000; active = well fitted curve in the direction sought with a large enough effect in the signal ratio, not every such curve was filed as active; inconclusive = small, poorly fitted or top-dose-only effect, or a change in a side signal; the % refers to the signal ratio;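 also: the direction sought is a rising ratio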
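Luminescence ratio of IκBα-fused green versus native red beetle luciferase in OCI-Ly3 cells, 4 h post-doxycycline with compound; red signal alone, scaled from basal (0%) to zero light (-100%), flagged nonspecific or cytotoxic effects.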
CRE Fsk mod: modulators of forskolin-stimulated CRE signaling in CHO cells | AID 662 | Potency, µM (series often up to 38.2 µM), most hits filed as activators | hit rate 2.5% among 71,000 | CHO CRE-bla reporter (cAMP response element driving beta-lactamase), forskolin EC10, beta-lactamase ratio; active = well fitted activation curve with a large enough effect in the signal ratio, with a control signal flat, not every such curve was filed as active; inconclusive = small, poorly fitted or top-dose-only effect, or effect the other way, or a change in a side signal; the % refers to the signal ratio
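AC50 values, positive or negative, reflect shifts in EC10 NKH 477-induced CRE-bla reporter activity in CHO cells. Incubation lasted 3 h at 37 °C before CCF4 substrate (2 h, room temperature) and ratiometric 460/530 nm reading.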
p53ts 39C tox: cytotoxicity in p53ts cells at nonpermissive temperature; H1299-p53A138V viability at 39C, ATP luminescence, 24 h; Potency, µM (series often up to 46.1 µM), actives largely listed as cytotoxic; hit rate 1.5% among 130,000; AID 902; also: nearly all actives have a fitted effect of over 55% in size
p53ts 32C tox: cytotoxicity in p53ts cells at permissive temperature | H1299-p53A138V at 32C, ATP luminescence viability, 24 h | Potency, µM (series often up to 46.1 µM), usual class: cytotoxic | hit rate 0.93% among 130,000 | AID 924; also: nearly all actives have a fitted effect of over 55% in size
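H1299-p53 A138V cells (temperature-sensitive p53) exposed 24 h to up to 46 uM compound at 32C, where p53 is wild-type in conformation. Viability read as ATP luminescence and normalised to DMSO and 100 uM tamoxifen. AC50 fitted with the Hill equation.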
Peg3 imprint: inducers of genomic imprint erasure in mouse ES cells | mouse ES Peg3-LacZ reporter, beta-gal luminescence, 40 h | Potency, µM (highest dose often 60.7 µM), most hits filed as activators | hit rate 0.02% among 110,000
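Each well holds 300 Peg3LacZ-Neo (maternal) female ES cells incubated 40 h at 37C, 5% CO2. LacZ is measured by BetaGlo luminescence, with AC50 and maximum efficacy derived from dose-response curves.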
Of the large screens only hits and unclear results are named; the others gave an inactive call. Unless noted, calls follow the shape of the dose curve; as a rule, active = well fitted curve in the direction sought with a large enough effect; inconclusive = small, poorly fitted or top-dose-only effect, or another doubt; inactive = no such curve, though single readings can be large; an effect the other way counts as inactive or inconclusive.

CCOC(=O)c1c(NC(=O)C(F)(OC)C(F)(F)F)sc2c1CCN(C)C2 (centres undefined)	CRE Fsk mod 10µM
Cc1ccccc1Nc1c(-c2ccc(N3CCOCC3)cc2)nc2ncccn12	p53ts 39C tox 3.98µM, p53ts 32C tox 12.6µM (no result: CRE Fsk mod)
Cc1cc(C(=O)OCCO)c(C#N)c(N)n1	CRE Fsk mod inconclusive
Cc1ccc(OCc2nc(-c3ccccn3)no2)c(Br)c1	p53ts 39C tox inconclusive, p53ts 32C tox 10µM
CC(C)COc1ccc(C(=O)Nc2nnc(S(=O)(=O)N(C)Cc3ccco3)s2)cc1	IkB sig inh inconclusive, p53ts 39C tox 10µM, p53ts 32C tox inconclusive (no result: CRE Fsk mod)
CCS(=O)(=O)Nc1ccc(-c2cn3ccsc3n2)cc1	p53ts 39C tox inconclusive, p53ts 32C tox inconclusive (no result: CRE Fsk mod)
O=C(O)CCCNc1cc(N2CCC3(CC2)OCCO3)c2noc3c2c1C(=O)c1ccccc1-3	IkB sig inh inconclusive, CRE Fsk mod 10µM, p53ts 39C tox inconclusive, p53ts 32C tox inconclusive
Cc1cccc(N(C)C(=O)Cn2c(=O)oc3cc(S(=O)(=O)N4CCCCC4)ccc32)c1	IkB sig inh inconclusive (no result: CRE Fsk mod)
CCC1CCCCN1CCCNC(=O)c1cc2c(Cl)nc3ccc(C)cc3c2s1 (centres undefined)	p53ts 39C tox 12.6µM (no result: CRE Fsk mod)
CCn1cnc2scc(-c3ccccc3)c2c1=O	none
CC(C)(C)c1ccc(C(=O)/C=C2\NC(=O)CS2)cc1	p53ts 39C tox 7.94µM, p53ts 32C tox 10µM
CN(C)CCN(Cc1ccco1)C(=O)c1oc2ccccc2c1NC(=O)c1cccc(F)c1	p53ts 39C tox 10µM, Peg3 imprint inconclusive (no result: CRE Fsk mod)
c1cncc(-c2csc(NCc3ccco3)n2)c1	none (no result: IkB sig inh, CRE Fsk mod, Peg3 imprint)
CCOC(=O)c1c(C)[nH]c(C)c1S(=O)(=O)NCC(=O)NCc1cccc(Br)c1	IkB sig inh inconclusive (no result: CRE Fsk mod)
c1csc(CNc2nc(-c3ccoc3)nc3ccccc23)c1	Peg3 imprint inconclusive
COc1cc(OC)c(-c2nn3c(-c4ccco4)nnc3s2)cc1OC	CRE Fsk mod 3.16µM
CCCNC(=O)Cc1cc(=O)[nH]c(=O)[nH]1	CRE Fsk mod 2µM
Cc1cc(C)cc(-n2c(SCC(=O)Nc3ccccc3)nc3c(oc4ccccc43)c2=O)c1	IkB sig inh inconclusive (no result: CRE Fsk mod)
O=C(CSc1nc2c([nH]c3ccccc32)c(=O)n1-c1ccccc1)N1CCCc2ccccc21	none (no result: CRE Fsk mod)
COc1ccc(CN2C(=O)C(NC(=O)c3ccccc3C)(C(F)(F)F)N=C2c2ccccc2)cc1 (centres undefined)	IkB sig inh inconclusive (no result: CRE Fsk mod)
Cc1ccc(C(=O)Nc2nnc(S(=O)(=O)N(C)Cc3ccco3)s2)cc1	none (no result: CRE Fsk mod)
Cc1nn(C(C)C(=O)NC2CCCCC2)c(=O)c2c1sc1ccccc12 (centres undefined)	IkB sig inh inconclusive, p53ts 39C tox 10µM, p53ts 32C tox 13µM (no result: CRE Fsk mod)
CCc1nnc(SCc2cc(C)ccc2C)c2cc3sc(C)cc3n12	none (no result: CRE Fsk mod)
CCN(CC)c1nc(N)c2c(N)n(-c3ccccc3C)c(=S)c(C#N)c2c1C#N	CRE Fsk mod inconclusive
COCCNC(=O)c1c(NC(=O)Cc2coc3cc(C)ccc23)sc2c1CCCC2	none (no result: CRE Fsk mod)
CCCn1c(=O)c2sccc2n2c(CCCC(=O)Nc3cccc(CC)c3)nnc12	IkB sig inh inconclusive (no result: CRE Fsk mod)
COc1ccc(CNc2nc(-c3ccc(N(C)C)cc3)nc3ccccc23)c(OC)c1	CRE Fsk mod inconclusive, p53ts 39C tox 15.8µM, p53ts 32C tox 12.6µM
Cc1cccc(OCC(=O)N(Cc2cccc(Cl)c2)Cc2ccco2)c1C	IkB sig inh inconclusive (no result: CRE Fsk mod)
COc1ccc(-n2c(=O)c(C)nc3cnc(Oc4ccccc4)nc32)cc1	CRE Fsk mod 2.51µM (no result: Peg3 imprint)
O=C(/C=C\Nc1ccccn1)c1ccc(Cl)cc1	IkB sig inh inconclusive, p53ts 39C tox 13µM, p53ts 32C tox 7.9µM
CCOC(=O)c1ccc(N2C(=O)c3n[nH]c(-c4cccs4)c3C2c2ccc(O)c(OC)c2)cc1 (centres undefined)	IkB sig inh inconclusive (no result: CRE Fsk mod)
O=C(Nc1ccc(-c2nc3ccccc3[nH]2)cc1)C1CCCO1 (centres undefined)	IkB sig inh inconclusive, p53ts 39C tox 4µM, p53ts 32C tox 2.5µM
COc1ccccc1CNc1nc(-c2ccccc2CN(C)C)nc2ccccc12	CRE Fsk mod inconclusive, p53ts 39C tox 15.8µM
Cc1cc(C)cc(NC(=O)Cn2nnc(C(=O)NCc3ccccc3Cl)c2N)c1	p53ts 39C tox 7.94µM, p53ts 32C tox inconclusive (no result: CRE Fsk mod)
Cc1ccc(C(=O)Nc2c(C)nc3ccccn3c2=O)cc1C	none (no result: CRE Fsk mod)
CCN(CC)c1nc(N)c2c(N)nc3c(c2c1C#N)CC(c1ccccc1)O3 (centres undefined)	IkB sig inh inconclusive, CRE Fsk mod 10µM
CCN1CCN(C(CNC(=O)c2ccc3c(c2)OCO3)c2cccnc2)CC1 (centres undefined)	CRE Fsk mod 12.6µM
CCOc1cc2c(cc1OCC)C(c1ccc(O)c(OC)c1)NCC2 (centres undefined)	CRE Fsk mod inconclusive
Cc1ccc(NC(=O)CSc2nc3ccccc3nc2Cc2ccccc2F)cc1F	p53ts 39C tox inconclusive (no result: CRE Fsk mod)
Cc1ccc(NC(=O)c2ccc3c(=O)n4nc(Nc5ccccc5C)sc4nc3c2)cc1C	IkB sig inh inconclusive, p53ts 32C tox 13µM (no result: CRE Fsk mod)
Cc1ccc(C)c(NC(=O)Cn2nnc(C(=O)NCc3ccccc3Cl)c2N)c1	none (no result: CRE Fsk mod)
COc1ccccc1NC(=O)c1c(NCc2ccc(C)o2)sc2c1CCC(C)C2 (centres undefined)	IkB sig inh inconclusive, p53ts 32C tox inconclusive (no result: CRE Fsk mod)
CNc1nc(-c2cccnc2)nc2ccccc12	CRE Fsk mod inconclusive
COc1ccc(-c2nnc3sc(-c4ccco4)nn23)cc1OC	IkB sig inh inconclusive, CRE Fsk mod inconclusive
CS(=O)(=O)Nc1ccc(-c2nc3ccccc3s2)cc1	p53ts 39C tox 2µM, p53ts 32C tox 3.98µM (no result: CRE Fsk mod)
CCN(c1ccccc1)c1nnc(NC(=O)Nc2ccc(C)cc2)s1	none (no result: CRE Fsk mod)
COc1cc(C(=O)OCC(=O)c2cc(C)n(C)c2C)cc(NC(=O)c2ccco2)c1OC	CRE Fsk mod 3.2µM
O=C(NCc1cccc(F)c1)c1ccc(NC(=O)c2nsc3ccccc23)cc1	IkB sig inh inconclusive, p53ts 39C tox 10µM, p53ts 32C tox 11µM (no result: CRE Fsk mod)
Cn1c(=S)c2[nH]c(SCc3cccnc3)nc2n(C)c1=O	none
COc1ccc(CNc2ccnc(-c3ccc(C(=O)N(C)C)cc3)n2)c(OC)c1	CRE Fsk mod inconclusive
CC(=O)c1ccc(N2C(=O)N(Cc3cccc(C(F)(F)F)c3)c3ccccc3S2(=O)=O)cc1	none (no result: CRE Fsk mod)
c1csc(-c2nnc(-c3ccc(N4CCOCC4)cc3)o2)c1	p53ts 39C tox 12.6µM, p53ts 32C tox 12.6µM
Cc1cc(/C=N/n2cnnc2)c(C)n1-c1cc(Cl)ccc1Cl	CRE Fsk mod 2µM

Screens: PubChem, National Center for Advancing Translational Sciences (NCATS)
